Bioassay records as filed in PubChem.
D2 ag-1 – activates the human D2 dopamine receptor; AID 485358; HEK293 T-REx D2 cells, calcium flux agonist mode; P14416; activation, % at 2 µM; hit rate 0.53% among 340,000;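 active means activation over 3 SD above normal in the single-dose calcium agonist read, cut at about 30% in these data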
Target sequence (P14416 whole entry, looked up): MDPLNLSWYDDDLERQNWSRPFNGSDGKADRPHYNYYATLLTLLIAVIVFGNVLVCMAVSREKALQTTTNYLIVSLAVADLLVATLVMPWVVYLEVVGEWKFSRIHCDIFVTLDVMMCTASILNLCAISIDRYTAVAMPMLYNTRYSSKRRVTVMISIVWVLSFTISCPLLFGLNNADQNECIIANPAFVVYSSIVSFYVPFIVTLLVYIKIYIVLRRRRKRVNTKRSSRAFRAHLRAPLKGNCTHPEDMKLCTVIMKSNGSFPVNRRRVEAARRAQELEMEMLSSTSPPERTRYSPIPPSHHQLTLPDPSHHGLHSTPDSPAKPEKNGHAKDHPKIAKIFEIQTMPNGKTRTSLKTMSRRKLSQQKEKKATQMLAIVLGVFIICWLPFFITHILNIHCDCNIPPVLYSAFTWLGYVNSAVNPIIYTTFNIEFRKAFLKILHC
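Agonism is scored from calcium flux in a force-coupled, inducible HEK293 cell line expressing D2, read kinetically for 180 s after compound addition against dopamine controls.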
D2 PAM-1 – D2 dopamine receptor (human) potentiation; P14416; HEK293 T-REx D2, calcium flux, EC20 dopamine potentiation; potentiation, % at 10 µM; hit rate 0.34% among 340,000;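 active means potentiation over 3 SD above the plate norm, cut at about 30% in these data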
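Potentiation of an EC20 dopamine calcium response measured kinetically over 180 s, after a preceding 180 s compound-only read flagging agonists. Cells: inducible Hek293 Trex D2 line, 4000/well, cultured overnight at 30 C before dye loading.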
D2 antagonist – antagonizes the human D2 dopamine receptor | HEK293 TREx D2 cells, calcium flux, dopamine EC80 | inhibition, % at 10 µM | hit rate 2% among 340,000 | AID 485344; in the data active means inhibition above about 30%; inactive means below that, where a call was filed
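Inhibition of EC80 dopamine-driven calcium flux, recorded kinetically, defines activity here; cells are a tetracycline-induced HEK293 T-REx line expressing force-coupled D2.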
D2 PAM-2 – potentiates the human D2 dopamine receptor allosterically | P14416 | DiscoveRx D2 beta-arrestin cells, luminescence, 90 min; 100% = 57 uM dopamine signal | hit rate 0.23% among 360,000 | potentiation, % (no concentration beside the values) | AID 624464; in the data active means potentiation above about 50%
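PathHunter beta-arrestin assay in DiscoveRx D2 cells. Compounds were added with an EC20 of dopamine (50 nM final) for 90 min at 37 deg C. Luminescence was read 1 h after detection reagent, with 57 uM dopamine as the EC100 control.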
D2 ag-2 – human D2 receptor agonism in beta-arrestin assay. AID 624465. activation, % (concentration not given with the values). DiscoveRx PathHunter D2 beta-arrestin, luminescence, 90 min; 100% = 57 uM dopamine signal. hit rate 0.084% among 360,000. P14416; in the data active means activation above about 40%
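Agonist mode: compounds alone added to overnight-plated D2 PathHunter cells for 90 min at 37 C, with 57 uM final dopamine (EC100) defining full response. Beta-arrestin recruitment detected by chemiluminescent reagent, read after 1 h at ambient temperature.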
A number is an active result; i = inactive; ? = inconclusive; nt = not tested or not shown; ! = a repeat was not active. This is a sample that favours compounds with a hit; in the whole collection about 2.4% have one here.

SMILES	D2 ag-1	D2 PAM-1	D2 antagonist	D2 PAM-2	D2 ag-2
CCOc1ccc(-c2c(C(=O)N/N=C/c3ccc(C)o3)nnn2-c2nonc2N)cc1	i	i	i	i	i
O=C(Nc1ccccc1-c1ccccc1)NC1CC2CCCC(C1)N2Cc1ccc(F)cc1 (stereo not given)	i	i	52	i	i
CN(C)c1ccc(N/C=C/C(=O)C(C)(C)C)cc1	i	i	i	65.9	i
CCOC(=O)c1cc(S(=O)(=O)NCc2cccc(Cl)c2)[nH]n1	i	i	nt	nt	nt
Cc1nc2ccc(NC(=O)c3ccc(Cl)c([N+](=O)[O-])c3)cc2s1	i	i	i	i	i
COc1ccccc1NC(=O)CN1C(=O)COc2ccc(S(=O)(=O)N3CCC(C)CC3)cc21	i	i	i	i	i
CCC(Cn1nnc2ccccc2c1=O)NC(=O)Nc1ccc(C)cc1C (stereo not given)	i	i	nt	nt	nt
CC(C)Cc1ccc(C(C)C(=O)Nc2cccnc2)cc1 (stereo not given)	i	i	i	i	i
CN1CCN(CCOC2Cc3ccccc3Sc3ccc(Cl)cc32)CC1 (stereo not given)	i	i	87.9	i	i
CN(C)c1cc(Nc2ccc(O)cc2)c([N+](=O)[O-])c2nonc12	i	i	i	i	i
CCN(CC)c1ccc(/C=C2/C(=O)c3ccc(C(=O)O)cc3C2=O)cc1	84.2	i	i	i	i
Cc1cccc(C(=O)N[C@H](C(=O)NCCc2ccc(Cl)cc2)C(C)C)c1	i	i	38.5	i	i
Clc1cccc(OCCCN2CCCC2)c1Cl	i	i	52	i	i
O=C(c1cc(COc2ccc(F)cc2Cl)on1)N1CC[C@@H]2CCCC[C@H]2C1	i	i	i	i	i
N/C(=N\OC(=O)c1ccc(Cl)cc1[N+](=O)[O-])c1ccccn1	i	i	i	i	62.6
O=C(NC1CC(=O)N(c2ccccc2)C1)c1ccc(S(=O)(=O)N2CCCC2)cc1 (stereo not given)	i	i	nt	nt	nt
Cc1noc(C)c1COC(=O)CCOc1ccccc1	i	i	i	i	i
CCOc1ccc(C(C)=O)cc1CN1C(=O)c2ccccc2S1(=O)=O	i	i	34.0	i	i
COc1cc(-c2nc(C(=O)NC3CCN(Cc4ccccc4)CC3)cc3c2[nH]c2ccccc23)cc(OC)c1OC	i	i	74	i	i
N#Cc1sc2nc(-c3ccccc3)cc(-c3ccco3)c2c1N	i	i	62.3	i	i
O=C(COc1cccc(C(F)(F)F)c1)NNC(=O)Cc1ccc(S(=O)(=O)N2CCOCC2)s1	i	i	i	i	i
OCC1(Cc2ccccc2)CCN(Cc2ccccn2)CC1	i	i	i	i	i
CCc1ccc(NC(=O)C2CCN(S(=O)(=O)c3ccc4c(c3)NC(=O)CO4)CC2)cc1	i	i	i	i	i
COc1cccc(N2CC(NC(=O)c3cc(Cl)ccc3OC)CC2=O)c1 (stereo not given)	i	i	nt	nt	nt
COc1ccc(NC(=O)c2cnc(SC)nc2C)c(OC)c1	i	i	38	i	i
SMILES	D2 ag-1	D2 PAM-1	D2 antagonist	D2 PAM-2	D2 ag-2
Cc1nnc(NC(=O)C(=O)c2cc(C)n(-c3ccc(C)c(C)c3)c2C)s1	i	i	nt	nt	nt
O=C(/C=C/c1ccccc1)N(c1ccccn1)C1CCCCC1	34	i	i	i	i
Cc1nn(Cc2ccc(Cl)cc2)c2sc(C(=O)O)cc12	i	i	32	i	i
O=C(Cc1ccc(Cl)cc1)Nc1nnc2n1CCS2	i	nt	nt	nt	nt
CCCCC(=O)N(C)c1c(CC)nc2c(OCC(=O)C(C)(C)C)cccn12	nt	nt	nt	i	i
Cc1noc(C)c1C(=O)OC(C)C(=O)Nc1ccc(C(N)=O)cc1 (stereo not given)	i	i	i	i	i
COc1ccc2cc3cc(C(=O)NCCN4CCN(c5ccccc5F)CC4)oc3nc2c1	i	i	38	i	i
CCOc1ccc(C(=O)NCCC2=CCCCC2)cc1OCC	i	i	37.5	i	i
COc1ccc2oc(=O)c(C(=O)NCCc3c(C)[nH]c4ccc(F)cc34)cc2c1	i	i	nt	nt	nt
CCN(CC)S(=O)(=O)c1ccc(C(=O)N2CCN(CCN3C(=O)c4cccc5cccc(c45)C3=O)CC2)cc1	i	i	i	nt	nt
Cn1c(CCCOc2ccc(Cl)cc2Cl)nnc1SCC(=O)Nc1nccs1	i	i	32	i	i
Cc1nc(NS(=O)(=O)c2ccccc2)sc1NC(=O)Nc1ccc(Cl)cc1	i	i	i	i	i
OCC1CCCCN1C(=S)NCc1ccco1 (stereo not given)	i	i	i	?	i
COc1cc2oc(=O)c(Br)c(C)c2c(OC)c1OC	i	i	39	i	i
O=C(Cn1cc([N+](=O)[O-])cn1)NCCc1nc2ccccc2[nH]1	i	i	i	i	i
Cn1nnnc1SCC(=O)Nc1ccc(Br)cc1Cl	i	44	i	i	i
CC(C)Oc1ccc(CNC(=O)Cc2ccc(NC(=O)N3CCSc4ncccc43)cc2)cc1	i	i	nt	nt	nt
CCC(C)N1CC23C=CC(O2)C(C(=O)OC)C3C1=O (stereo not given)	i	i	31	i	i
O=C(CCC(=O)N1CCOc2ccc(Cl)cc21)NCCCN1CCN(Cc2ccccc2)CC1	i	i	40.7	i	i
O=C1c2ccccc2C(=O)c2c(Nc3ccc(CCO)cc3)ccc(O)c21	i	i	i	i	41.1
Cc1ccc2[nH]c3c(N4CCN(Cc5ccc6c(c5)OCO6)CC4)ncnc3c2c1	nt	i	nt	nt	nt
O=C(NCc1ccccc1)c1onc(CSc2ccc(Cl)cc2)c1C(=O)NCC1CC1	i	i	i	i	i
O=C(CCCOc1ccccc1)N1CCN(C(=O)c2ccco2)CC1	i	i	i	i	i
C/C(CC1(O)C(=O)N(Cc2ccccc2)c2ccccc21)=N\O (stereo not given)	i	i	i	i	i
COC(=O)c1c(NC(=O)c2ccc(S(=O)(=O)N3CCCCC3)cc2)sc2c1CCN(C)C2	i	i	nt	nt	nt
CCOC(=O)N1CCN(C(=O)c2ccc(Cn3c(=S)[nH]c4cc5c(cc4c3=O)OCO5)cc2)CC1	i	i	31	i	i
O=C(COC(=O)Cc1ccsc1)Nc1ccccc1	i	i	i	i	i
CCOC(=O)c1ccccc1NC(=O)N1CCC(CN2CCOCC2)CC1	nt	i	nt	nt	nt
